# Source: PubChem BioAssay (NCATS)
# Records with an inconclusive call do not appear. A call without a number means that no potency is given here. Active and inactive are the calls of the source. Calls follow the shape of the dose curve; as a rule, active = well fitted cell-killing curve with a large enough effect; inconclusive = small, poorly fitted or top-dose-only effect, or effect the other way; inactive = no such curve, though single readings can be large or run the other way.
# What was measured:
# [1] = Viability qHTS for spleen associated tyrosine kinase inhibitor (SYKi) naive MV4-11 cells (AID 1963823); also: nearly all actives have a fitted effect of over 40% in size
# How it was run: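 Read-out: CellTiter-Glo luminescence. Exposure: 72 hr, 37 C, 5% CO2, 95% humidity. Cells: MV4-11 without SYK inhibitor history, 500/well, qHTS format.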
# [2] = Viability qHTS for spleen associated tyrosine kinase inhibitor (SYKi) drug resistant MV4-11 cells (AID 1963824); also: nearly all actives have a fitted effect of over 35% in size
# How it was run: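 SYK-inhibitor-resistant MV4-11 AML cells were seeded at 500 per well onto compound and cultured 72 hours (37 °C, 5% CO2). CellTiter-Glo was then added, and after 10 min at room temperature, luminescence gave viability.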
# Potency is read from the fitted curve at half-maximal effect.
Compound,Potency [1],Potency [2]
OCCc1ccc(O[C@@H]2O[C@H](CO)[C@@H](O)[C@H](O)[C@H]2O)c(O)c1,inactive,inactive
COc1cc(O)cc(O[C@@H]2O[C@H](CO)[C@@H](O[C@@H]3OC[C@](O)(CO)[C@H]3O)[C@H](O)[C@H]2O)c1OC,inactive,inactive
CN1CC[C@@H](c2c(O)cc(O)c3c(=O)cc(-c4ccc(C(F)(F)F)cc4Cl)oc23)[C@@H]1CO,16.4 µM (active),18.4 µM (active)
CC(C)=CCC(O)/C(C)=C/CO[C@@H]1O[C@H](CO)[C@@H](O)[C@H](O)[C@H]1O (stereo partly specified),inactive,inactive
CC(=O)O[C@H]1[C@H](O[C@H]2CC[C@]34C[C@]35CC[C@]3(C)[C@@H]([C@@]6(C)CC[C@@H](C(C)(C)O)O6)[C@@H](O)C[C@@]3(C)[C@@H]5C[C@H](O[C@@H]3O[C@H](CO)[C@@H](O)[C@H](O)[C@H]3O)[C@H]4C2(C)C)OC[C@@H](OC(C)=O)[C@@H]1O,inactive,inactive
C=C[C@@](C)(O)CC/C=C(\C)C(=O)O[C@@H]1[C@@H]2O[C@]2(C)[C@H]2[C@H](O[C@@H]3O[C@H](CO)[C@@H](O)[C@H](O)[C@H]3O)OC=C[C@@]12O,inactive,inactive
C=CC1(C)CC(OC(=O)C(=C)C(O)COC(C)=O)C(C(=C)C(=O)OC)C(O)C1C(=C)CO (stereo unspecified),8.93 µM (active),10 µM (active)
CC1OC(OC2CCC3(C)C(CCC4(C)C3CC=C3C5CC(C)(C)CCC5(C(=O)OC5OC(CO)C(O)C(O)C5O)CCC34C(=O)O)C2(C)C)C(O)C(O)C1O (stereo unspecified),inactive,inactive
